Results filed as inconclusive are left out. Activity calls are given as the source filed them. Calls follow the shape of the dose curve; as a rule, active = well fitted cell-killing curve with a large enough effect; inconclusive = small, poorly fitted or top-dose-only effect; inactive = no such curve, though single readings can be large or run the other way.
Potency is read from the fitted curve at half-maximal effect.

This assay is described as follows: qHTS of pediatric cancer cell lines to identify multiple opportunities for drug repurposing: Primary screen for OHS-50 cells (AID 1347103). Also: nearly all actives have a fitted effect of over 40% in size. The settings on record: OHS-50 osteosarcoma viability, CellTiter-Glo luminescence, 48 h; series mostly up to 57.3 µM. The text has this:
Drug repurposing or repositioning has been offered as a strategy for drug development in oncology programs. This approach has special potential for childhood cancers and other rare or orphan diseases, where the expected return on new drug development has been a disincentive to pharmaceuticals.
In this project we exploit the poly-pharmacology of drugs to discover new indications via phenotypic screening of a panel of 19 well-characterized cell lines derived from solid tumors seen in children and adolescents. The goal is to identify approved drugs with previously unrecognized anticancer properties that has the potential to reveal new mechanisms and biological processes involved in carcinogenesis or drug resistance. We employed a titration-based paradigm (quantitative high-throughput screening or qHTS), where all compounds were tested at multiple concentrations for their effect on cell viability. Concentration-response curves (CRCs) were derived directly from the primary screen, and both potency and efficacy values were used to identify compounds with robust bioactivity profiles. We screened the NIH Chemical Genomics Center (NCGC) Pharmaceutical Collection (NPC) and Mechanism Interrogation Plate (MIPE) small molecule collections of approved and investigational compounds against these cell lines; and measured metabolically active cells after 48 hours of compound treatment as a proxy for cell viability.
Assay Submitter: Nathalia J. Martinez, National Center for Advancing Translational Sciences, National Institutes of Health, Rockville, MD, USA; email: natalia.martinez@nih.gov
[1] Shen, M et al. Quantitative high-throughput phenotypic screening of pediatric cancer cell lines identifies multiple opportunities for drug repurposing. Oncotarget 2017 Dec 19;9(4):4758-4772. PMID 29435139.
The cells were obtained from University of North Carolina (UNC), Pediatric Preclinical Testing Program (PPT), and Coriell Institute (CI).
qHTS cell viability assay:
Cells were assayed in growth media at a density of 500-1,000 cells/well. Five microliters of cells were dispensed into 1,536-well, white, solid-bottom, TC-treated plates (Greiner Bio One) using a multidrop dispenser and incubated at 37 degrees C, 5% CO2, under a humidified atmosphere for 5 hours. Twenty-three nanoliters of compounds and controls (neutral control DMSO or positive control bortezomib at final concentration of 2.3 µM) were subsequently transferred by Kalypsys pintool. For primary screens, the MIPE collection was tested at 11-point dilutions (final concentrations range from 0.78 nM to 46 µM) and the NPC collection at 8-point dilutions (final concentrations range from 0.59 nM to 46 µM). Compounds tested in follow-up screens were assayed at 11-point dilutions. Cells were incubated for 48 hours, followed by addition of 3 µL of CellTiter-Glo (Promega). After a 15 min incubation at room temperature, samples were analyzed for luminescence intensity using a ViewLux High-throughput CCD imager equipped with clear filters.
Take `O=C(Nc1ncc(SCCN2CCCC2)s1)[C@]1(c2ccc(S(=O)(=O)C3CC3)cc2)C[C@@H]1C1CCCCC1`: the Potency is 24.3 µM (active). The same measure, in the same setting: the same measure for `CCn1c(-c2nonc2N)nc2cncc(CNC3CCNCC3)c21`: “inactive”; for `C[C@H]1[C@H](O)O[C@@H]2O[C@@]3(C)CC[C@@H]4[C@H](C)CC[C@@H]1[C@@]24OO3`: 1.37 µM (active).

Turning to `Nc1ncnc2c1c(-c1cccc(OCc3ccccc3)c1)cn2C1CC(CN2CCC2)C1` (stereo not given), the Potency is 0.968 µM (active).

For `COc1cc2c(cc1OC)[C@@H]1Cc3ccc(OC)c(OC)c3CN1CC2`, the Potency result was “inactive”. As for `Clc1ccc(COC(Cn2ccnc2)c2ccc(Cl)cc2Cl)c(Cl)c1` (stereo not given), the Potency is 19.3 µM (active). Still for that read-out and setting: in the case of `CC(C)C[C@@H](C(=O)N[C@H](C(=O)OC1CCCC1)c1ccccc1)[C@H](O)C(=O)NO` it was 21.7 µM (active); in that of `CO[C@@H]1C(N(C)C(=O)c2ccccc2)C[C@H]2O[C@]1(C)n1c3ccccc3c3c4c(c5c6ccccc6n2c5c31)C(=O)NC4=O` (stereo not given in full), “inactive”. On the same count and under the same terms, the same measure for `CCCCN(CCCC)CC(O)c1cc(Cl)cc2c1-c1ccc(Cl)cc1C2=Cc1ccc(Cl)cc1` (stereo not given): “inactive”; for `OC[C@H]1O[C@@H](O[C@H]2[C@@H](O)[C@@](O)(CO)O[C@@H]2CO)[C@H](O)[C@@H](O)[C@@H]1O`: “inactive”; for `NC(=O)c1nnn(Cc2cc(Cl)c(C(=O)c3ccc(Cl)cc3)c(Cl)c2)c1N`: 21.7 µM (active).

On to `CNc1nc(-c2ccc3c(N)n[nH]c3c2)cc(N2C[C@@H](C(=O)NC3CCCCC3)CC[C@@H]2C)n1`, for which the Potency was 0.273 µM (active).

For `C=C1[C@H](n2cnc3c(=O)[nH]c(N)nc32)C[C@H](O)[C@H]1CO`, the Potency is 8.63 µM (active).

Consider `CNC(=O)c1c(-c2ccc(F)cc2)oc2cc(N(CCO)S(C)(=O)=O)c(C3CC3)cc12`, for which the Potency is 27.3 µM (active). Same read-out and setting: in the case of `Cn1cnc(-c2cc3nccc(Oc4ccc(NC(=S)NC(=O)Cc5ccccc5)cc4F)c3s2)c1` it was 34.3 µM (active); in that of `CCOC(=O)[C@H](CCc1ccccc1)N[C@@H](C)C(=O)N1CCCC1C(=O)O` (stereo not given in full), “inactive”; in that of `O=C(CC12CC3CC(CC(C3)C1)C2)Nc1cccc2nc(NCCNCCO)ccc12`, 27.3 µM (active). Still for that read-out and setting: in the case of `COc1cc([C@H]2Oc3cc([C@H]4Oc5cc(O)cc(O)c5C(=O)[C@H]4O)ccc3O[C@H]2CO)ccc1O` it was “inactive”; in that of `Cc1cnc(CNC(=O)c2c(=O)c3ccc(N4CCCN(C)CC4)nc3n3c2sc2ccccc23)cn1`, “inactive”.

On to `COc1ccc2ccc(=O)oc2c1CC=C(C)C`, for which the Potency was 24.3 µM (active). The same measure, in the same setting: in the case of `CC=C1C2C=C(C)CC1(N)c1ccc(=O)[nH]c1C2` (stereo not given) it was “inactive”. On the same count and under the same terms, the same measure for `CCC(=C(CC)c1ccc(O)cc1)c1ccc(O)cc1`: 30.6 µM (active). In the case of `CNC1CCC(N(Cc2cccc(-c3ccncc3)c2)C(=O)c2sc3ccccc3c2Cl)CC1` (stereo not given), the Potency was 19.3 µM (active). On to `CC[C@H](C)n1cc(C)c2c(C(=O)NCc3c(C)cc(C)[nH]c3=O)cc(-c3ccc(N4CCNCC4)nc3)cc21`, for which the Potency was 24.3 µM (active). Same read-out and setting: in the case of `N#CC(c1ccc(Cl)cc1)c1c(Cl)cc(-n2ncc(=O)[nH]c2=O)cc1Cl` (stereo not given) it was 15.3 µM (active). On to `CCNC(=O)CCCC=CC[C@@H]1[C@H](C=CC(O)CCc2ccccc2)[C@@H](O)C[C@@H]1O` (stereo not given in full), for which the Potency result was “inactive”.

`CC(C)(CO)[C@@H](O)C(=O)NCCC(=O)O`: the Potency entry was “inactive”. For `CN[C@H]1[C@@H](O[C@@H]2[C@H](O[C@@H]3[C@@H](O)[C@@H](O)[C@@H](N=C(N)N)[C@@H](O)[C@@H]3N=C(N)N)O[C@H](C)[C@@]2(O)C=O)O[C@@H](CO)[C@@H](O)[C@H]1O`, the activity change, negative = cytotoxic is 7.71% [at 11.5 µM] (inactive). Consider `CCCC1OC2C[C@@H]3[C@H]4CCC5=CC(=O)C=C[C@]5(C)[C@H]4C(O)C[C@]3(C)[C@]2(C(=O)CO)O1` (stereo not given in full), for which the Potency entry is “inactive”. For `CC[C@H](C)C(=O)O[C@H]1C[C@H](O)C=C2C=C[C@H](C)[C@H](CC[C@@H](O)C[C@@H](O)CC(=O)O)[C@H]21`, the Potency entry was “inactive”. Consider `C[C@@H]1C[C@H]2[C@@H]3CCC4=CC(=O)C=C[C@]4(C)[C@@]3(F)[C@@H](O)C[C@]2(C)[C@@]1(O)C(=O)CO`, for which the Potency entry was “inactive”.

Turning to `CC[C@H](CC#N)OC(=O)N[C@@H](C)c1cccc(NC(=O)Nc2ccc(-c3cnco3)c(OC)c2)c1`, the Potency was 7.69 µM (active).

In the case of `COc1ccc(C=CC(=O)Nc2ccccc2C(=O)O)cc1OC`, the Potency entry is “inactive”. The same measure, in the same setting: in the case of `CNC(=O)c1ccc2c(C(=Nc3cccc(CN(C)C)c3)c3ccccc3)c(O)[nH]c2c1` it was 13.7 µM (active); in that of `CC[C@H](NC(=O)[C@H](C)NC)C(=O)N1C[C@@H](O)C[C@H]1Cc1c(-c2[nH]c3cc(F)ccc3c2C[C@H]2C[C@H](O)CN2C(=O)[C@H](CC)NC(=O)[C@H](C)NC)[nH]c2cc(F)ccc12`, 0.432 µM (active); in that of `COc1cc2nc(-c3cc(F)ccc3O)nc(N[C@@H]3CNC[C@@H]3C(C)(C)O)c2cc1OC`, 10.9 µM (active). Still for that read-out and setting: the same measure for `Cc1cc(-c2ncc(CC(=O)Nc3ccc(-c4cnccn4)cn3)cc2C)ccn1`: 5.44 µM (active); for `Cc1ccc(S(=O)(=O)Nc2nc3ccccc3nc2Nc2ccc3nsnc3c2)cc1`: 0.0421 µM (active).

As for `COc1ccc(-c2cc3nccn3c(Nc3ncccc3C(N)=O)n2)cc1OC`, the Potency is 1.93 µM (active). For `Oc1cc(O)cc(C=Cc2ccc(O)c(O)c2)c1`, the Potency is 19.3 µM (active).

The values above are taken from PubChem BioAssay (NCATS).
